Source: PubChem BioAssay
TDP1 cell CPT – qHTS for Inhibitors of human tyrosyl-DNA phosphodiesterase 1 (TDP1): qHTS in cells in presence of CPT | chicken DT40 Tdp1-/-;hTDP1 cells + 20 nM CPT, ATP luminescence, 48 h | Potency, µM (top dose mostly 46.2 µM), without a hit: at the highest dose activity change, negative = growth inhibition, hits mostly inhibitors | actives 12% (n = 420,000); further: nearly all actives have a fitted effect of over 55% in size
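Chicken DT40 Tdp1-/- cells complemented with human TDP1, 400 cells/well, exposed to compounds plus 20 nM camptothecin for at least 48 h at 37 C; viability read as ATP content by CellTiter-Glo luminescence.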
KB-3-1 cytotox – qHTS assay for MDR1-selective chemotherapeutics: Primary screen using the parental adenocarcinoma cell KB-3-1. KB-3-1 viability, CellTiter-Glo ATP luminescence, 72 h. Potency, µM (top dose mostly 46.1 µM), most hits filed as cytotoxic. actives 1.4% (n = 400,000); further: nearly all actives have a fitted effect of over 60% in size
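Screening of KB-3-1 cells (DMEM, 10% FBS, phenol-red free) ran from lowest to highest compound concentration; after 72 h at 37 °C viability was read luminescently and curves fitted.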
HT1080 IDH1KD tx – qHTS for induction of synthetic lethality in tumor cells producing 2HG: qHTS for the HT-1080-IDH1KD cell line; HT-1080 IDH1 knockdown viability, ATP luminescence, 48 h; Potency, µM (series often up to 46.1 µM), for inactives: at the highest dose activity, negative = toxicity, usual class: cytotoxic; actives 2% (n = 360,000); AID 686971, 2013;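 further: 0% = DMSO wells and -100% = cell-free medium wells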
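After a 2 h attachment period, IDH1KD HT-1080 cells took pin-transferred compound for 48 h at 37 °C; ATP-based luminescence after 10 min room-temperature reagent incubation reported viability.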
KB-V1 MDR tox – qHTS assay for MDR1-selective chemotherapeutics: Primary screen using the drug-selected MDR subline cells KB-V1. actives 3.4% (n = 400,000). KB-V1 MDR cells viability, CellTiter-Glo, 72 h. AID 1347076, 2019. Potency, µM (titrated, usually from 46.1 µM), hits mostly cytotoxic; further: nearly all actives have a fitted effect of over 60% in size
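Drug-selected KB-V1 cells, grown in DMEM lacking phenol red with 10% FBS, receive compound titrations; after three days at 37 degrees C, surviving cell ATP is quantified by CellTiter-Glo luminescence and responses normalized and curve-fitted.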
DT40 TDP1 no CPT – qHTS for Inhibitors of human tyrosyl-DNA phosphodiesterase 1 (TDP1): qHTS in cells in absence of CPT; DT40 Tdp1-/- hTDP1 cells, no CPT, ATP luminescence, 48 h; Potency, µM (titrated, usually from 46.2 µM), for inactives: top-dose activity change, negative = growth inhibition, most hits filed as inhibitors; actives 15% (n = 420,000); AID 686978, 2013; further: nearly all actives have a fitted effect of over 55% in size
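DT40 Tdp1-/-;hTDP1 cells, no CPT (DMSO vehicle only), 400 cells/well; compounds pin-transferred; ≥48 hr, 37 °C; CellTiter-Glo 30 min RT dark, luminescence read.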
HT1080NT lethal – qHTS for induction of synthetic lethality in tumor cells producing 2HG: qHTS for the HT-1080-NT fibrosarcoma cell line; HT-1080-NT fibrosarcoma viability, CellTiter-Glo ATP luminescence, 48 h; Potency, µM (highest dose often 46.1 µM), without a hit: at the highest dose activity, negative = less viability, usual class: cytotoxic; actives 1.6% (n = 360,000); AID 686970, 2013;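 further: NT is the 2HG producing partner of a matched IDH1 knockdown line; 0% = DMSO-treated cells and -100% = media-only wells without cells; nearly all actives have a fitted effect of over 55% in size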
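Compounds were tested in concentration-response format on HT-1080-NT cells for 48 hours at 37 degrees C. Cell viability came from CellTiter-Glo luminescence; curves were classified by r2, response magnitude and activity.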
Starred values were filed as active, the others as inactive; i = inactive; ? = inconclusive; . = no result given. Hits are enriched below; roughly 19% of the tested compounds scored in any of these assays. The call rests on the fitted dose curve; in most records, active means well fitted curve in the direction sought with a large enough effect; inconclusive means small, poorly fitted or top-dose-only effect, or another doubt; inactive means no such curve, though single readings can be large; an effect the other way counts as inactive or inconclusive. Unless noted, on the % scale 0 is the no-effect control and ±100 the full control effect; potency means the concentration at half of the fitted maximal effect.

SMILES	TDP1 cell CPT	KB-3-1 cytotox	HT1080 IDH1KD tx	KB-V1 MDR tox	DT40 TDP1 no CPT	HT1080NT lethal
CCCCNc1c(-c2ccc(SC(C)CC)c(OC)c2)nc2ccc(C)cn12 (configuration not stated)	5.8µM*	?	?	?	6.5µM*	-16%
COc1ccc(CNC(=O)[C@H](C)NC(=O)C2CCN(C(=O)[C@@H](N)CCSC)CC2)cc1	12%	i	5%	i	11%	5%
O=C(NCCCN1CCCC1=O)C(=O)NCC1OCCN1S(=O)(=O)c1cc(F)ccc1F (configuration not stated)	-1%	i	8%	i	1%	7%
Cc1cccc(NC(=O)C2CCCN(S(=O)(=O)c3c(C)noc3/C=C/N(C)C)C2)c1C (configuration not stated)	?	i	.	i	?	.
CN1CCN(C(=O)c2ccc(NS(=O)(=O)c3cccc([N+](=O)[O-])c3)cc2)CC1	-2%	i	13%	i	-21%	16%
O=C(/C=C/c1ccc([N+](=O)[O-])cc1)c1cccnc1	15µM*	i	?	i	?	-8%
CCC(C)[C@H](NC(=O)N1CC(=O)Nc2ccccc21)C(=O)N1CCC[C@H]1C(=O)O (some centres not stated)	-10%	i	1%	i	-7%	2%
CCCN(C)C1CN(Cc2cn(Cc3cc(C)cc(C)c3)nn2)S(=O)(=O)C1 (configuration not stated)	1%	i	0%	i	-6%	14%
CCN(Cc1ccccc1)S(=O)(=O)c1ccc2[nH]c3c(c2c1)CCCCC3	.	i	.	i	.	.
CCCCNC(=O)C1(C)CCCCN1C(=O)c1oc2ccccc2c1C (configuration not stated)	15µM*	i	-6%	i	10µM*	7%
Cc1ccc([C@H]2N[C@]3(CCCN(Cc4ccc(Cl)cc4)C3=O)[C@H]3C(=O)N(C)C(=O)[C@@H]23)cc1	?	i	-14%	i	?	2%
NS(=O)(=O)c1ccc(NC(=O)CCC(=O)O)cc1	4%	.	.	.	0%	.
Cc1ccc(NC(=O)N2CCN(c3ccc(Cl)c(Cl)c3)CC2)cc1	?	.	.	.	3.3µM*	.
COc1ccc(-n2nnnc2C2CCN(S(=O)(=O)c3ccc(NC(C)=O)cc3)CC2)cc1	5.8µM*	.	.	.	4.6µM*	.
Cc1ccc(NS(=O)(=O)c2cc(NC(=O)c3cc4c(s3)CCCC4)ccc2C)c(C)c1	?	i	-5%	3.7µM*	?	-1%
O=[N+]([O-])c1cccc(COc2ccccc2CO)c1	-20%	i	11%	i	?	7%
COc1ccccc1N1CCN(C(=O)c2ccc(CN3CCc4ccccc4C3)cc2)CC1	16µM*	i	-16%	i	?	-6%
O=C(c1cnc2c(c1)COc1ccccc1-2)c1ccccc1O	?	?	.	i	?	.
Cc1cccc(OCC(=O)Nc2ccc3oc(=O)ccc3c2)c1	11%	i	?	i	?	22%
CC(=O)Oc1ccc(/C=C2/SC(=S)N(Cc3ccccc3)C2=O)cc1	-7%	i	20%	i	-16%	23%
CC(C)(C)n1nnnc1C(CCc1ccccc1)N1CCN(C/C=C/c2ccccc2)CC1 (configuration not stated)	?	?	?	?	15µM*	?
